Data from the supplement of paper PMC6555819.

How the values were obtained:
Test in all cases: PBM binding z-score (relative to random genomic background probes); higher = stronger binding; sequences stand for … in GC…GCGATTGACAGCGTAGAATGAAGG
[1] = test system: FXR:RXRa (NR concentration 270 nM, RXRa partner concentration 90 nM)
How it was run: (§1)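 Ligand-free nuclear receptor dimers were applied to custom Agilent 4×180K protein-binding microarrays whose double-stranded probes carried direct-repeat seeds, single-nucleotide variants, half-site ablations and random human genomic background sequences in 34-nt variable regions. Incubation lasted 1 h. Binding z-scores were computed against the random background probes from regression-normalized fluorescence.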

[2] = test system: LXRa:RXRa (NR concentration 270 nM, RXRa partner concentration 90 nM)
How it was run: as §1

[3] = test system: LXRa homodimer (NR concentration 270 nM)
How it was run: as §1

[4] = test system: LXRb:RXRa (NR concentration 270 nM, RXRa partner concentration 90 nM)
How it was run: as §1

[5] = test system: LXRb homodimer (NR concentration 270 nM)
How it was run: as §1

[6] = test system: PPARa:RXRa (NR concentration 270 nM, RXRa partner concentration 90 nM)
How it was run: as §1

[7] = test system: PPARg:RXRa (NR concentration 180 nM, RXRa partner concentration 90 nM)
How it was run: as §1

[8] = test system: PPARg:RXRa 270nM:90nM, anti-RXR (NR concentration 270 nM, RXRa partner concentration 90 nM)
How it was run: as §1

[9] = test system: PPARg:RXRa 30nM:10nM, anti-RXR (NR concentration 30 nM, RXRa partner concentration 10 nM)
How it was run: as §1

[10] = test system: PPARg:RXRa 90nM:30nM, anti-RXR (NR concentration 90 nM, RXRa partner concentration 30 nM)
How it was run: as §1

[11] = test system: PPARg:RXRa DBDmut IVT, anti-RXR (DBD mutation: RXRa K156A/R161A, NR concentration 270 nM, RXRa partner concentration 90 nM)
How it was run: as §1

[12] = test system: PPARg:RXRa IVT, anti-PPARg (NR concentration 270 nM, RXRa partner concentration 90 nM)
How it was run: as §1

[13] = test system: PPARg DBDmut:RXRa IVT, anti-PPARg (DBD mutation: PPARg1 K132A/R137A, NR concentration 270 nM, RXRa partner concentration 90 nM)
How it was run: as §1

[14] = test system: PPARg DBDmut IVT, anti-PPARg (DBD mutation: PPARg1 K132A/R137A, NR concentration 270 nM)
How it was run: as §1

[15] = test system: PPARg homodimer (NR concentration 180 nM)
How it was run: as §1

[16] = test system: PXR:RXRa (NR concentration 270 nM, RXRa partner concentration 90 nM)
How it was run: as §1

[17] = test system: PXR homodimer (NR concentration 270 nM)
How it was run: as §1

[18] = test system: RARa:RXR (NR concentration 270 nM, RXRa partner concentration 90 nM)
How it was run: as §1

[19] = test system: RARa homodimer (NR concentration 270 nM)
How it was run: as §1

[20] = test system: RARb:RXRa (NR concentration 270 nM, RXRa partner concentration 90 nM)
How it was run: as §1

Sequence	PBM binding z-score [1]	PBM binding z-score [2]	PBM binding z-score [3]	PBM binding z-score [4]	PBM binding z-score [5]	PBM binding z-score [6]	PBM binding z-score [7]	PBM binding z-score [8]	PBM binding z-score [9]	PBM binding z-score [10]	PBM binding z-score [11]	PBM binding z-score [12]	PBM binding z-score [13]	PBM binding z-score [14]	PBM binding z-score [15]	PBM binding z-score [16]	PBM binding z-score [17]	PBM binding z-score [18]	PBM binding z-score [19]	PBM binding z-score [20]
TCTGCTAGGTCAGTTGGTCAACTAACGAGCTGCC	0.974	0.627	-0.58	0.38	0.371	1.63	1.12	2.14	1.02	1.81	2.83	3.32	0.661	0.786	-0.104	0.269	-0.861	0.622	-0.954	3.27
CGTCAAAGTTCAACTAAGGGAACGTAAAGCACGC	6.99	6.08	3.68	3.74	1.85	4.93	4.78	5.73	1.94	4.2	0.0961	1.71	0.646	0.162	2.6	4.91	3.23	3.84	1.55	5.25
CCTACTGGGCCAAAAAGGTCACTGATGCCGATAA	2.83	3.29	1.36	3.63	-0.14	4.64	3.78	4.35	1.79	3.78	3.78	4.39	-0.138	-0.0876	3.8	4.22	1.16	4.59	1.29	4.15
CCGAGTAGGTTATGGGGCATTCTGGCAACGGTGA	0.393	0.413	-0.113	0.625	-0.33	2.14	3.38	4.15	2.03	3.6	3.05	3.19	-0.237	-1.42	1.24	0.151	0.0972	0.523	0.262	0.978
AGTCAAAGTTCAGGCCGAGGTAACGTAAAGCACG	4.1	4.03	1.27	1.71	0.0903	3.25	4.14	5.07	1.71	4.1	-0.249	1.8	0.687	0.000554	2.4	3.17	1.77	3	0.163	4.4
CTACCAAGGTGAACAAGGTCGTTGGTTACTATTC	1.39	1.4	0.281	1.71	-0.365	2.45	0.875	1.37	-0.194	0.758	1.96	2.45	0.303	-0.188	0.751	2.75	2.32	2.28	0.473	2.14
TGAATGAGGTTACAGATCAGGGAACGTGGCGTCG	1.82	1.45	-0.368	0.694	0.104	2.94	2.65	3.06	1.45	2.65	2.62	3.25	0.697	0.0776	0.777	0.892	-0.64	1.67	0.0673	1.9
GATACAGCGTCAGCTAGAGGCCAGAGTATGGAAA	-1.06	-0.907	-0.84	-1.11	-1.5	-1.18	0.184	-0.842	-0.638	-1	-0.984	-0.61	-2.52	-1.12	-1.09	-0.922	-0.376	-0.685	-1.14	-0.322
CGTCCAAGGTCAAGGTCAGTGACAGAGACTCGAA	7.96	5.86	1.34	4.71	0.819	5.76	6.3	6.48	2.85	4.82	4.03	4.87	1.18	-0.455	4.7	5.25	1.84	5.72	2.23	5.75
TCTATTAGTTGAAGGGCATCCGACGAGTCCGTTT	0.895	0.85	0.486	0.661	0.284	0.934	0.123	2.03	3.75	2.78	2.32	0.399	0.276	0.308	1.24	0.775	1.03	0.683	1.77	1.24
GGAACGAGGGCATTCGGGTTGATAGCATGGCGAT	1.28	1.22	-0.291	0.287	-0.152	1.74	0.887	0.703	-0.367	0.323	2.77	2.27	0.359	-0.376	0.523	3.69	2.77	0.733	-0.569	1.86
CCTGCTAGGTCAATGGTCAGCCAAAGCAGCTCGC	2.77	2.02	0.0245	1.36	-0.223	3.1	5.04	5.03	2.96	5.02	4.18	3.97	-0.884	-0.321	1.16	0.76	-0.543	1.52	-0.219	3.77
GCATATAGGTAATACAAGGTGAAAGTCCGATTGT	2.2	2.59	0.161	0.649	-0.271	1.68	1.37	1.36	0.636	0.931	4.15	3.2	1.3	0.902	0.296	0.502	0.135	0.993	0.75	0.523
TCTACCAGGCCAGAGGGTCACTCAAGAGGTACGG	1.36	1.24	-0.237	1.38	-0.315	2.65	2.06	3.41	3.25	3.44	1.61	1.75	-0.383	-0.224	1.12	1.82	-0.126	2.67	0.116	2.51
ATCTCTAGGTAACAAGATCAGTGAAAGAGAGGAC	0.203	0.168	0.348	0.0382	0.596	0.578	1.09	0.835	0.253	0.677	3.03	2.72	1.75	1.21	0.336	0.0521	-0.0922	0.158	1.1	0.327
ACAGACAGGTGAGTGCAGGTAACTCAGCTGGACG	0.0345	-0.289	-0.365	-0.549	-1.06	-0.0295	0.62	-0.199	-0.134	-0.571	0.771	1.05	0.0571	-0.297	-0.465	-0.0581	-0.0579	-0.416	-0.183	0.35
TCATATAGCTAAAAGGTGAAAGTCGGTGTGGTAA	0.855	1.02	0.0787	1.2	-0.577	2.26	0.863	2.94	3.25	3.08	2.08	0.996	0.333	0.116	0.824	0.793	0.353	1.37	0.703	1.5
TCTGCTAGGTCAACGATGGTCAGCTATTCTGCTA	3.16	2.62	-0.457	1.39	-0.158	3.15	2.42	2.96	2	2.29	4.2	4.42	0.0784	0.733	0.972	1.41	-1.08	2.24	-0.753	4.11
TAGCCTAGGTCGTGGGCCAGTATACCACGCGAAC	0.0973	0.0379	-0.669	0.0173	-0.88	0.972	0.333	0.511	-0.615	-0.0658	-0.693	0.595	-0.359	-1.24	-0.437	-0.344	-0.949	0.14	-0.754	1.19
CGAACTAGGTCAGAACAGGACGGTGAAGGATGAT	0.947	0.319	-0.295	-0.0399	-0.471	2.64	4.74	4.11	2.15	3.38	7.03	7.23	1.59	1.11	0.681	0.143	-0.288	0.525	0.0623	2.55
CTCGAACGGTCGTGCTCAGGTGAGTATACCAAAC	-0.183	-0.208	-0.21	-0.274	-0.517	-0.309	-0.285	-0.662	-0.759	-1.01	0.143	-0.0947	-0.8	-0.726	0.0744	-0.455	-0.32	-0.252	-0.56	0.781
AGAACGAGGTTATACGTAGATCAGGGAAGAAAGT	1.59	1.47	0.0402	1.32	-0.361	2.78	1.58	1.39	0.732	1	2.22	1.34	0.863	0.661	0.41	0.761	0.521	1.27	0.483	1.27
TAGCCTAGGTCAGATCCGGCCAGTATACGCTATA	1.78	1.41	-0.272	1.05	-0.172	1.69	0.79	0.773	-0.199	0.368	0.634	1.52	0.095	-0.353	0.289	1.09	-0.796	1.12	-0.924	3.17
CCTAGTTAGTCAAGGTCACACACGCTATAGGTAC	4.07	4.91	3.93	3.98	1.49	3.99	2.29	2.75	1.02	1.79	1.6	2.69	1.12	1.42	3.64	4.25	2.22	4.4	2.9	4.01
TCTTGTAGATCAAAGGTTACGAAAGCCGAAGCCT	2.01	2.2	0.222	2.27	-0.174	4.71	8.72	8.23	7.86	8.98	2.12	3.96	0.521	0.147	1.11	2.41	-0.449	3.28	-0.123	2.14
CCTAATAGTTGACCATAAGGGCAACCGAAGCTCG	0.919	0.486	0.29	0.606	0.214	0.827	0.664	0.43	0.117	0.37	-0.0162	0.473	0.327	0.353	1.09	0.821	0.596	1.27	1.46	1.72
ACTCGGACGACAAAGGTCAGAGCTACGCCAGTGA	3.61	4.04	1.27	3.23	0.325	4.37	4.45	5.09	2.65	4.51	0.324	2.18	0.163	-0.0873	2.37	3.4	-0.377	4.48	0.552	4.17
CAAACTAGGTCACCGGAATGTCAAAGTCCGCATG	4.57	3.52	0.679	2.64	0.303	5.44	8.97	7.22	5.76	7.24	8.65	9.1	5.11	2.79	2.69	2.31	-0.000286	3.53	0.651	4.37
